# Experimental data: PubChem BioAssay AID1159580 (chemical genetic matrix, 2015)
# In all, about 5,500 compounds went through this assay and about 2,000 (36%) were called active. Not shown: some 18% with an inconclusive outcome. The list shows a part of the results. A number with no mark means an inactive call. Rule as the data show it: active = normalized growth mostly below about 0.91 (no sharp cut-off); inconclusive = no clear call, values can overlap the other calls; inactive = mostly above about 0.92.
# Experiment: chemical genetic growth profiling, strain panel (AID 1159580);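 also: tested at 20 µM; growth read once vehicle control cultures reached saturation at 30 °C; 1 = growth at the plate median or of vehicle wells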
# Settings: growth OD
compound,measurement,setting,value
Cc1cccc(CN2CCN(C(c3ccccc3)c3ccc(Cl)cc3)CC2)c1 (stereo not drawn),normalized growth,"S. cerevisiae deletion strains, locus YJR075W, strain HOC1, stronger effect = lower value",0.794 (active)
same,normalized growth,"S. cerevisiae deletion strains, locus YKL009W, strain mrt4, stronger effect = lower value",0.971
same,normalized growth,"S. cerevisiae deletion strains, locus YKL068W, stronger effect = lower value",0.992
same,normalized growth,"S. cerevisiae deletion strains, locus YKL085W, strain MDH1 (second series), stronger effect = lower value",0.978
same,normalized growth,"S. cerevisiae deletion strains, locus YKL085W, strain MDH1, stronger effect = lower value",0.978
same,normalized growth,"S. cerevisiae deletion strains, locus YKL160W, strain elf1, stronger effect = lower value",0.75 (active)
same,normalized growth,"S. cerevisiae deletion strains, locus YKR001C, strain vps1, stronger effect = lower value",0.47 (active)
same,normalized growth,"S. cerevisiae deletion strains, locus YKR026C, strain gcn3, stronger effect = lower value",0.969
same,normalized growth,"S. cerevisiae deletion strains, locus YKR091W, strain srl3, stronger effect = lower value",0.964
same,normalized growth,"S. cerevisiae deletion strains, locus YLL001W, strain dnm1, stronger effect = lower value",0.81 (active)
same,normalized growth,"S. cerevisiae deletion strains, locus YLL026W, stronger effect = lower value",0.8 (active)
same,normalized growth,"S. cerevisiae deletion strains, locus YLL041C, strain sdh2, stronger effect = lower value",0.926 (active)
same,normalized growth,"S. cerevisiae deletion strains, locus YLR027C, strain aat2, stronger effect = lower value",0.744 (active)
same,normalized growth,"S. cerevisiae deletion strains, locus YLR039C, strain RIC1, stronger effect = lower value",1.31
same,normalized growth,"S. cerevisiae deletion strains, locus YLR058C, strain SHM2, stronger effect = lower value",0.766 (active)
same,normalized growth,"S. cerevisiae deletion strains, locus YLR102C, strain apc9, stronger effect = lower value",0.99
same,normalized growth,"S. cerevisiae deletion strains, locus YLR113W, strain HOG1, stronger effect = lower value",0.912
same,normalized growth,"S. cerevisiae deletion strains, locus YLR221C, strain rsa3, stronger effect = lower value",0.601 (active)
same,normalized growth,"S. cerevisiae deletion strains, locus YLR258W, strain gsy2, stronger effect = lower value",0.721 (active)
same,normalized growth,"S. cerevisiae deletion strains, locus YLR262C, strain YPT6 (second series), stronger effect = lower value",0.905
same,normalized growth,"S. cerevisiae deletion strains, locus YLR262C, strain YPT6, stronger effect = lower value",1.06
same,normalized growth,"S. cerevisiae deletion strains, locus YLR268W, strain sec22, stronger effect = lower value",0.895
same,normalized growth,"S. cerevisiae deletion strains, locus YLR320W, strain mms22, stronger effect = lower value",0.713 (active)
same,normalized growth,"S. cerevisiae deletion strains, locus YLR330W, strain CHS5, stronger effect = lower value",0.743 (active)
same,normalized growth,"S. cerevisiae deletion strains, locus YLR342W, strain FKS1 (second series), stronger effect = lower value",0.791
same,normalized growth,"S. cerevisiae deletion strains, locus YLR342W, strain FKS1, stronger effect = lower value",0.929
same,normalized growth,"S. cerevisiae deletion strains, locus YLR357W, strain rsc2, stronger effect = lower value",0.908
same,normalized growth,"S. cerevisiae deletion strains, locus YLR370C, strain arc18, stronger effect = lower value",0.853 (active)
same,normalized growth,"S. cerevisiae deletion strains, locus YLR371W, strain rom2, stronger effect = lower value",0.964
same,normalized growth,"S. cerevisiae deletion strains, locus YLR384C, strain iki3, stronger effect = lower value",0.992
same,normalized growth,"S. cerevisiae deletion strains, locus YLR418C, strain cdc73, stronger effect = lower value",0.365 (active)
same,normalized growth,"S. cerevisiae deletion strains, locus YML016C, strain PPZ1, stronger effect = lower value",0.887 (active)
same,normalized growth,"S. cerevisiae deletion strains, locus YML032C, strain rad52, stronger effect = lower value",0.831 (active)
same,normalized growth,"S. cerevisiae deletion strains, locus YML120C, strain ndi1, stronger effect = lower value",0.616 (active)
same,normalized growth,"S. cerevisiae deletion strains, locus YML124C, strain tub3, stronger effect = lower value",0.977
same,normalized growth,"S. cerevisiae deletion strains, locus YMR058W, strain fet3, stronger effect = lower value",0.873 (active)
same,normalized growth,"S. cerevisiae deletion strains, locus YMR078C, strain ctf18, stronger effect = lower value",0.986
same,normalized growth,"S. cerevisiae deletion strains, locus YMR125W, strain sto1, stronger effect = lower value",0.854 (active)
same,normalized growth,"S. cerevisiae deletion strains, locus YMR129W, stronger effect = lower value",0.876 (active)
same,normalized growth,"S. cerevisiae deletion strains, locus YMR205C, strain PFK2, stronger effect = lower value",0.802 (active)
same,normalized growth,"S. cerevisiae deletion strains, locus YMR223W, strain ubp8, stronger effect = lower value",0.809 (active)
same,normalized growth,"S. cerevisiae deletion strains, locus YMR231W, strain pep5, stronger effect = lower value",0.526 (active)
same,normalized growth,"S. cerevisiae deletion strains, locus YMR263W, strain SAP30, stronger effect = lower value",0.754 (active)
same,normalized growth,"S. cerevisiae deletion strains, locus YMR307W, strain GAS1, stronger effect = lower value",0.611
same,normalized growth,"S. cerevisiae deletion strains, locus YNL067W, strain RPL9B, stronger effect = lower value",0.789 (active)
same,normalized growth,"S. cerevisiae deletion strains, locus YNL071W, strain lat1, stronger effect = lower value",0.801 (active)
same,normalized growth,"S. cerevisiae deletion strains, locus YNL183C, strain NPR1, stronger effect = lower value",0.947
same,normalized growth,"S. cerevisiae deletion strains, locus YNL209W, strain ssb2, stronger effect = lower value",0.54 (active)
same,normalized growth,"S. cerevisiae deletion strains, locus YNL233W, strain BNI4, stronger effect = lower value",0.692 (active)
same,normalized growth,"S. cerevisiae deletion strains, locus YNL248C, strain rpa49, stronger effect = lower value",0.806 (active)
same,normalized growth,"S. cerevisiae deletion strains, locus YNL250W, strain rad50, stronger effect = lower value",0.983
same,normalized growth,"S. cerevisiae deletion strains, locus YNL271C, strain bni1, stronger effect = lower value",0.988
same,normalized growth,"S. cerevisiae deletion strains, locus YNL298W, strain CLA4, stronger effect = lower value",0.988
same,normalized growth,"S. cerevisiae deletion strains, locus YNL307C, strain MCK1, stronger effect = lower value",0.96
same,normalized growth,"S. cerevisiae deletion strains, locus YNL322C, strain KRE1 (second series), stronger effect = lower value",0.685 (active)
same,normalized growth,"S. cerevisiae deletion strains, locus YNL322C, strain KRE1, stronger effect = lower value",0.972
same,normalized growth,"S. cerevisiae deletion strains, locus YNR049C, strain mso1, stronger effect = lower value",0.983
same,normalized growth,"S. cerevisiae deletion strains, locus YNR052C, strain pop2, stronger effect = lower value",0.724 (active)
same,normalized growth,"S. cerevisiae deletion strains, locus YOL012C, strain htz1",0.942
same,normalized growth,"S. cerevisiae deletion strains, locus YOL147C, strain pex11, stronger effect = lower value",0.913 (active)
same,normalized growth,"S. cerevisiae deletion strains, locus YOR001W, strain rrp6, stronger effect = lower value",0.802 (active)
same,normalized growth,"S. cerevisiae deletion strains, locus YOR061W, strain CKA2, stronger effect = lower value",0.916
same,normalized growth,"S. cerevisiae deletion strains, locus YOR069W, strain VPS5, stronger effect = lower value",0.955
same,normalized growth,"S. cerevisiae deletion strains, locus YOR070C, strain gyp1, stronger effect = lower value",0.735 (active)
same,normalized growth,"S. cerevisiae deletion strains, locus YOR080W, strain dia2, stronger effect = lower value",0.937
same,normalized growth,"S. cerevisiae deletion strains, locus YOR083W, strain WHI5, stronger effect = lower value",0.689 (active)
same,normalized growth,"S. cerevisiae deletion strains, locus YOR106W, strain vam3, stronger effect = lower value",0.549 (active)
same,normalized growth,"S. cerevisiae deletion strains, locus YOR136W, strain idh2, stronger effect = lower value",0.937
same,normalized growth,"S. cerevisiae deletion strains, locus YOR144C, strain elg1, stronger effect = lower value",0.973
same,normalized growth,"S. cerevisiae deletion strains, locus YOR184W, strain ser1, stronger effect = lower value",0.833 (active)
same,normalized growth,"S. cerevisiae deletion strains, locus YOR231W, strain MKK1, stronger effect = lower value",0.887
same,normalized growth,"S. cerevisiae deletion strains, locus YOR265W, strain rbl2, stronger effect = lower value",0.774 (active)
same,normalized growth,"S. cerevisiae deletion strains, locus YOR270C, strain vph1, stronger effect = lower value",0.524 (active)
same,normalized growth,"S. cerevisiae deletion strains, locus YOR290C, strain snf2, stronger effect = lower value",0.764 (active)
same,normalized growth,"S. cerevisiae deletion strains, locus YOR316C, strain cot1, stronger effect = lower value",0.98
same,normalized growth,"S. cerevisiae deletion strains, locus YPL051W, strain arl3, stronger effect = lower value",0.496 (active)
same,normalized growth,"S. cerevisiae deletion strains, locus YPL055C, strain LGE1, stronger effect = lower value",0.439 (active)
same,normalized growth,"S. cerevisiae deletion strains, locus YPL078C, strain atp4, stronger effect = lower value",0.887 (active)
same,normalized growth,"S. cerevisiae deletion strains, locus YPL106C, strain sse1, stronger effect = lower value",0.828 (active)
same,normalized growth,"S. cerevisiae deletion strains, locus YPL240C, strain hsp82, stronger effect = lower value",0.808 (active)
same,normalized growth,"S. cerevisiae deletion strains, locus YPL241C, strain CIN2, stronger effect = lower value",0.956
same,normalized growth,"S. cerevisiae deletion strains, locus YPL256C, strain CLN2, stronger effect = lower value",0.94
same,normalized growth,"S. cerevisiae deletion strains, locus YPR119W, strain clb2, stronger effect = lower value",0.996
same,normalized growth,"S. cerevisiae deletion strains, locus YPR141C, strain kar3, stronger effect = lower value",0.989
same,normalized growth,"S. cerevisiae deletion strains, locus YPR163C, strain tif3, stronger effect = lower value",0.721 (active)
same,normalized growth,"S. cerevisiae deletion strains, locus YPR167C, strain met16, stronger effect = lower value",0.884 (active)
same,normalized growth,"S. cerevisiae deletion strains, strain wtn01, stronger effect = lower value",0.761 (active)
same,normalized growth,"S. cerevisiae strains, strain wild type, stronger effect = lower value",0.812 (active)
